For 104 compounds, AC50 and activity, negative = inhibition results are on record in PubChem BioAssay AID1851 (National Center for Advancing Translational Sciences (NCATS), 2009).

Broadly, the AC50 is the midpoint of the concentration-response curve, whichever way the signal moves.

Values joined by “and” are separate entries in the source; they are usually repeats but may differ in a detail not shown here. Equal values may be shown once. Out of some 16,000 compounds screened, about 2,600 (16%) were called active. Roughly 20% stayed inconclusive and do not appear here. Calls come from the whole dose curve; as a rule, active = well fitted curve in the direction sought with a large enough effect; inconclusive = small, poorly fitted or top-dose-only effect, or effect the other way; inactive = no such curve, though single readings can be large or run the other way. The list is a sample of the results. Some compounds were tested as several samples or in several runs, with calls that do not always agree.
% is set by controls: 0 for no effect and ±100 for the full control effect.

Chain of Cytochrome P450 2D6 (Homo sapiens) (P10635 whole entry, looked up): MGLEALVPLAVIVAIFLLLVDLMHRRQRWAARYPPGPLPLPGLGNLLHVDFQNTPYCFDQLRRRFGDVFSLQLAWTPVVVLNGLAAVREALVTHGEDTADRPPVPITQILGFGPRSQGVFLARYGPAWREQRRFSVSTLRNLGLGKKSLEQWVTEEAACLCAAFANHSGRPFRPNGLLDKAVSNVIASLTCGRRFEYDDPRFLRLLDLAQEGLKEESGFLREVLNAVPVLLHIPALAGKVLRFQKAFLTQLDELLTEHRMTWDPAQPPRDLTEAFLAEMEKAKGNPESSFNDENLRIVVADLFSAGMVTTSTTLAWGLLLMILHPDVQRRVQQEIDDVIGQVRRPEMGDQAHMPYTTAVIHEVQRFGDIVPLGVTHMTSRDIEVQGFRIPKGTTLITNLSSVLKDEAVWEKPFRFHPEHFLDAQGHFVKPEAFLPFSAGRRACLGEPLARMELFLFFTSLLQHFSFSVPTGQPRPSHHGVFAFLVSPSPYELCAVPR

The assay concerns the target Cytochrome P450 2D6 (Homo sapiens) (UniProt P10635). In words: Cytochrome panel assay with activity outcomes. Conditions: recombinant CYP, pro-luciferin dealkylation, luminescence, p450-cyp2d6; series mostly up to 57.1 µM.
In the case of `CC(C)(C)c1ccc(C2CC2C(=O)N/N=C\c2cc3ccccc3nc2Cl)cc1` (centres undefined), the AC50 result is “inactive”.

On to `Cc1ccc(NC2=NC(c3ccccc3)n3c(nc(C)cc3=O)N2)c(C)c1` (centres undefined), for which the AC50 result is “inactive”.

Turning to `Cc1cnc(CNc2ncncc2-c2ccccc2C(F)(F)F)cn1`, the AC50 entry is “inactive”.

Regarding `O=C(O)c1cc2cc(Cc3cccnc3)ccc2o1`, the AC50 entry was “inactive”. Consider `CSC(=NC#N)N1CCN(c2ccc(Cl)cc2)CC1`, for which the AC50 is 0.316 µM (active). The same measure, in the same setting: the same measure for `CCc1ccc(OCC(=O)NC(=S)Nc2ccc(F)cc2)c(Br)c1`: “inactive”. Consider `Cc1cc(-c2ccccc2)[nH]c(=O)c1S(=O)(=O)c1ccc(Cl)cc1`, for which the AC50 result is “inactive”. Turning to `S=c1[nH]nc(C2CCCCC2)n1/N=C/c1cccs1`, the AC50 is 2.24 µM (active). Still for that read-out and setting: the same measure for `O=c1c(-c2nc3ccccc3s2)cccn1Cc1ccc(Cl)cc1`: “inactive”. Consider `COc1ccccc1N1CCN(CCCCNS(=O)(=O)c2cccc3c(N(C)C)cccc23)CC1`, for which the AC50 was 15.8 µM (active). On the same count and under the same terms, under `COc1ccc2[nH]cc(CCNc3ncnc4ccc(-c5ccccc5C#N)cc34)c2c1` stands 7.94 µM (active); under `CC(C)CN1CC[C@@]2(CCCN(S(=O)(=O)c3ccccc3)C2)C1`, 0.501 µM (active); under `CCn1c(SCC(=O)NC2CCCc3ccccc32)nnc1-c1cccs1` (centres undefined), “inactive”. The same measure, in the same setting: under `N#Cc1cc(N)ccc1Sc1ccc(Cl)cc1` stands 22.4 µM (active); under `CN(C)c1ccnc(-c2cccc(NS(C)(=O)=O)c2)n1`, “inactive”; under `CCNCCCNCCCNCCCNCC`, “inactive”.

`CC(=O)SCC[N+](C)(C)C`: the AC50 entry is “inactive”. Same read-out and setting: under `Cc1noc(C)c1-c1nc(NC2CCNCC2)c2ccccc2n1` stands “inactive”; under `O=C(O)CN(CCN(CC(=O)O)CC(=O)O)CCN(CC(=O)O)CC(=O)O`, “inactive”. Still for that read-out and setting: the same measure for `O=c1cc(N2CCN(c3cccc(Cl)c3)CC2)[nH]c(=O)n1C1CCCCC1`: “inactive”. Same read-out and setting: the same measure for `CCC(=O)NCCNC(=O)c1c(SC)nsc1SC`: “inactive”; for `COc1ccccc1-c1nc(N(C)Cc2ccco2)c2ccccc2n1`: 1 µM (active). For the compound `COc1cccc(C2C3(C#N)C(N)=NC(OC)(OC)C23C#N)c1` (centres undefined), the AC50 entry is “inactive”. Still for that read-out and setting: under `Cc1ccc(-c2nnc(N(C)C(=O)c3cccnc3)s2)cc1` stands “inactive”; under `O=C(Nc1ccccc1N1CCN(C(=O)c2ccccc2)CC1)c1cc(Br)ccc1Cl`, “inactive”; under `COC(=O)COc1ccsc1C(=O)OC`, “inactive”. On the same count and under the same terms, the same measure for `COc1ccc(CNc2ncncc2-c2ccccc2OC)c(OC)c1`: 12.6 µM (active).

In the case of `CC(=O)Oc1ccc(C(c2ccc(OC(C)=O)cc2)c2ccccn2)cc1`, the AC50 entry is “inactive”. The same measure, in the same setting: under `O=C(CSc1nnc(-c2ccccn2)n1Cc1ccco1)Nc1ccc2c(c1)OCO2` stands “inactive”; under `COc1cccc(-c2nc(NCCNC(C)=O)c3ccccc3n2)c1`, 3.98 µM (active); under `COc1ccc(S(=O)(=O)NCc2ccc(C(=O)N3CCN(c4ccccn4)CC3)cc2)cc1`, “inactive”.

With `Cc1ccc(C)c(NC(=O)C2CC3c4ccccc4C2c2ccccc23)c1` (centres undefined), the AC50 was 0.2 µM (active).

On to `COc1ccccc1N1CCN(CCCCN2C(=O)CCC2=O)CC1`, for which the AC50 entry is “inactive”.

As for `CC(C)c1ccc(N(C(=O)C(F)(F)F)C(C(=O)NC2CCCCC2)c2ccncc2)cc1` (centres undefined), the AC50 result is “inactive”. Same read-out and setting: the same measure for `Nc1nnc(C(c2ccccc2)c2ccccc2)s1`: “inactive”; for `Cc1cccc(C(=O)NC2CCN(C(=O)N3CCOCC3)CC2)c1`: “inactive”; for `Cc1ccc2[nH]c3c(N4CCc5ccccc5C4)ncnc3c2c1`: 0.708 µM (active). The same measure, in the same setting: under `COCCn1c(=O)c(-c2ccccc2)nc2cnc(OC)nc21` stands “inactive”. The same measure, in the same setting: the same measure for `CCCCC(=O)N/N=C(\C)CC(=O)Nc1cc(Cl)ccc1OC`: “inactive”; for `CCOC(=O)c1oc2ccccc2c1NC(=O)c1ccc2c(c1)OCO2`: 3.55 µM (active). For `CCCCNS(=O)(=O)c1ccc(OC)c(Cl)c1Cl`, the AC50 entry was “inactive”. Consider `CN(C)Cc1cc(O)c(O)c(CN(C)C)c1`, for which the activity, negative = inhibition is 1.36% [at 11.4 µM] (inactive). Take `Cc1ccc(NC(=O)C(=O)NCc2ccc(/C=C(/C#N)C(=O)NCc3cccnc3)o2)cc1`: the AC50 result was “inactive”. With `Cc1ccc(CS(=O)(=O)CCC(=O)NCc2cccs2)cc1`, the AC50 was 11.2 µM (active). Turning to `CC(C)(C)C(=O)OCOC(=O)[C@@H]1N2C(=O)[C@@H](NC(=O)[C@H](N)c3ccccc3)[C@H]2SC1(C)C`, the activity, negative = inhibition was -5.86% [at 25.6 µM] (inactive).

Take `CC(=O)Nc1ccc(S(=O)(=O)c2ccc(N)cc2)cc1`: the AC50 entry is “inactive”.

For the compound `CC(C)(C)NC(=O)C(=O)N/N=C/c1ccc(Br)cc1`, the AC50 entry is “inactive”. Take `COc1ccccc1C(=O)N/C(=C/c1ccc(Br)cc1)C(=O)NCC(=O)O`: the AC50 entry is “inactive”. The same measure, in the same setting: the same measure for `O=S1(=O)C=C(N2CCOCC2)c2ccccc21`: “inactive”; for `Cn1c(=O)n(C)c2cc(/C=N/NC(=O)c3ccc(Cl)cc3Cl)ccc21`: “inactive”. With `C=C[C@]1(C)C[C@H](OC(=O)CO)[C@]2(C)C3C(=O)CC[C@]3(CC[C@H]2C)[C@H](C)[C@H]1O` (some centres undefined), the activity, negative = inhibition was -10.6% [at 11.4 µM] (inactive).

`COc1ccc(C2=NOC(C(=O)NCCN3CCOCC3)C2)cc1` (centres undefined): the AC50 result is “inactive”.

On to `CS(=O)(=O)Nc1cccc(-c2nc(N3CCNCC3)c3ccccc3n2)c1`, for which the AC50 was 10 µM (active). On the same count and under the same terms, the same measure for `Cc1cc(OC(=O)c2cc(F)c(F)cc2Cl)nc(C)n1`: “inactive”; for `CC(C)COc1ccc(C(=O)Nc2scc(-c3ccc(Cl)cc3Cl)c2C(N)=O)cc1`: “inactive”.

Consider `CN1CCCN(C)C1c1cc([N+](=O)[O-])ccc1O`, for which the activity, negative = inhibition is -9.66% [at 11.4 µM] (inactive). In the case of `O=c1c(-c2ccc(Cl)cc2)nc2cnc(N3CCNCC3)nc2n1Cc1cccs1`, the AC50 result was “inactive”.

Regarding `O=C(Nc1c[nH]c(=O)[nH]c1=O)Oc1ccccc1`, the activity, negative = inhibition is -9.58% [at 11.4 µM] (inactive). Take `O=c1c2ccc(Cl)cc2nc(-c2cccc(C(F)(F)F)c2)n1O`: the AC50 result was “inactive”.

`COC(=O)CNC(c1ccccc1Cl)c1cc(Br)ccc1NC(=O)CCN1CCOCC1` (centres undefined): the AC50 result was “inactive”. For the compound `NCCSc1nc(-c2ccccc2)c(-c2ccccc2)o1`, the activity, negative = inhibition was 5.57% [at 11.4 µM] (inactive). On to `CC1(C)Cc2c(C#N)c(SCc3ccccc3)nc(N3CCOCC3)c2CO1`, for which the AC50 result is “inactive”. On the same count and under the same terms, under `CN1CC[C@@]2(CCCN(C(=O)c3cccc(F)c3)C2)C1` stands “inactive”. On the same count and under the same terms, the same measure for `CNc1ncnc2c1ncn2[C@@H]1O[C@H](CO)[C@@H](O)[C@@H]1O`: “inactive”. Regarding `CC(C)(C)c1cc(C(=O)O)c(CN2CCCCC2)o1`, the AC50 result is “inactive”. On the same count and under the same terms, the same measure for `COc1ccc(OC)c(N(CC(=O)N2CCc3ccccc3C2)S(C)(=O)=O)c1`: “inactive”. On the same count and under the same terms, under `CC(C)NC(=O)N1CCCC2(CCN(C(=O)c3ccco3)CC2)C1` stands 2.51 µM (active); under `CCN1CCc2nc(NC(=O)c3ccc4c(c3)OCCO4)sc2C1`, “inactive”. The same measure, in the same setting: the same measure for `CCn1c(SCC(=O)OC)nc2sc3c(c2c1=O)CCC3`: “inactive”.

On to `Cn1ncc([N+](=O)[O-])c1C(=O)N1CCOCC1`, for which the AC50 result is “inactive”. The same measure, in the same setting: under `Cc1ccc(C(=O)C(OC(=O)CN2C(=O)c3ccccc3C2=O)c2ccccc2)cc1` (centres undefined) stands “inactive”. As to `CSC(=N)N`, the AC50 result is “inactive and 50.1 nM (active)”.

Regarding `C[C@H]1[C@H](C)OC(=O)C[C@H](O)C[C@H](O)C[C@H](O)CC[C@H](O)[C@H](O)CC(=O)C[C@H](O)[C@H](C(=O)O)[C@H](O)C[C@H](O[C@@H]2O[C@@H](C)[C@H](O)[C@@H](N)[C@@H]2O)C=CC=CC=CC=CCCC=CC=C[C@@](C)(O)[C@H]1O`, the activity, negative = inhibition was -1.84% [at 11.4 µM] (inactive). In the case of `O=C1CC(c2ccccc2)Cc2nc(N3CCc4ccccc4C3)ncc21` (centres undefined), the AC50 result is “inactive”. On the same count and under the same terms, the same measure for `O=C(CN(Cc1ccco1)C(=O)c1cccc(Cl)c1)Nc1c(Cl)cc(Cl)cc1Cl`: 7.08 µM (active); for `CCNc1ncc2nc(-c3ccc(F)cc3)c(=O)n(C)c2n1`: “inactive”; for `COC(=O)c1c(NC(=O)Cn2cc([N+](=O)[O-])cn2)sc2c1CCC2`: “inactive”. As to `CS(=O)(=O)N1CCC2(CC1)CN(C(=O)Nc1ccccc1)C2`, the AC50 entry was “inactive”.

In the case of `O=C(O)[C@@H](Cc1c[nH]c2ccccc12)C(=O)NO`, the activity, negative = inhibition was 4.35% [at 11.4 µM] (inactive). Consider `CCOC(=O)c1c(C)c(C)n2c1NC(=O)C2`, for which the activity, negative = inhibition was -4.83% [at 11.4 µM] (inactive). For the compound `O=S(=O)(O)[C@@H](CO)c1ccccc1` (tested in a mixture with another compound), the activity, negative = inhibition is 14% [at 11.4 µM] (inactive). Regarding `CS/C(N)=N/N=C/c1ccc([N+](=O)[O-])cc1`, the AC50 entry is “inactive”. Same read-out and setting: the same measure for `N[C@H](CCC(=O)N[C@H](CSN=O)C(=O)NCC(=O)O)C(=O)O`: “inactive”; for `CC1(C)OC(=O)NC1=O`: “inactive”. Still for that read-out and setting: under `Cc1cccc(CNc2cc(-c3cccc(NS(C)(=O)=O)c3)ncn2)c1` stands “inactive”; under `COc1cc(C(=O)NCC(c2cccnc2)N2CCN(C)CC2)cc(OC)c1OC` (centres undefined), “inactive”. Take `COCCCNC(=O)Cn1nc(-c2ccccc2OC)ccc1=O`: the AC50 entry is “inactive”. On the same count and under the same terms, under `C=CCc1cccc2cc(C(=O)N(CC)CC)c(=O)oc12` stands “inactive”; under `CC(C)c1cccc2nc3c(c(C(C)(C)C)c12)Cn1c-3cccc1=O`, “inactive”. On to `Nc1nc(SCC(=O)O)[nH]c(=O)c1N`, for which the activity, negative = inhibition is 11% [at 11.4 µM] (inactive).

On to `COc1ccc(OCc2nnc(SCC(=O)O)n2N)cc1`, for which the AC50 entry was “inactive”. For `CCSC(=N)N`, the half-maximal activity concentration (AC50) result is “inactive and 3.98 µM (active)”.

For the compound `CC(C)c1ccc(CNc2cc(N3CCCC3)ccc2[N+](=O)[O-])cc1`, the AC50 result was “inactive”. Take `COc1ccc(NC(=O)CSC2=NC(=O)CC(C)=N2)cc1`: the AC50 result was “inactive”. Same read-out and setting: the same measure for `O=c1[nH][nH]cc1C=Nc1ccccc1O`: “inactive”; for `COc1ccc(NC(=O)CC2C(=O)N(c3cccc(OC)c3)C(=O)N2C2CCCCC2)cc1` (centres undefined): “inactive”.

As for `O=C1CCCC2=C1C(c1ccc(Cl)cc1)C1C(=O)c3ccccc3C1=N2` (centres undefined), the AC50 was 25.1 µM (active). The same measure, in the same setting: under `CCCCSC(=S)N(C)C1CCS(=O)(=O)C1` (centres undefined) stands “inactive”; under `COc1cc(C)c(Br)cc1S(=O)(=O)NCc1ccccc1`, “inactive”; under `CN(C)CC(O)COc1ccc(C(C)(C)c2ccc(OCC(O)CN(C)C)cc2)cc1` (centres undefined), “inactive”. As to `O=C1C(Cc2ccccc2)NC(=S)N1c1ccccc1` (centres undefined), the AC50 entry is “inactive”. Regarding `O=C(Oc1ccccc1)N1CCC2(CC1)CN(c1ncccn1)C2`, the AC50 result is “inactive”.

Consider `FC(F)(F)c1cccc(-c2nc3nc(Cl)c(Cl)nc3[nH]2)c1`, for which the activity, negative = inhibition was -1.57% [at 11.4 µM] (inactive).

With `c1ccc(CSc2nnc3c4ccccc4c4ccccc4c3n2)cc1`, the activity, negative = inhibition was -1.49% [at 11.4 µM] (inactive).
